The nature of test [1]: qHTS assay to identify small molecule inhibitors of chordoma cells - UCH-1 (AID 1259355). Note: nearly all actives have a fitted effect of over 55% in size. Note: potency is the fitted concentration of half-maximal effect; series mostly up to about 46 µM. A digest of the protocol:
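Cells (800/well) were seeded and left overnight at 37 C, 5% CO2, then treated with drugs at 15 concentrations plus a combination mix of auranofin, camptothecin, doxorubicin, rubitecan and topotecan. Viability after 48hr was read by CellTiter-Glo luminescence.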
Background: In qHTS, concentration-response curves come from the screen itself.

The nature of test [2]: qHTS assay to identify small molecule inhibitors of chordoma cells - UCH-2 (AID 1259356). Note: series mostly up to about 46 µM.
Test [3] can be described thus: P-glycoprotein substrates identified in KB-8-5-11 adenocarcinoma cell line, qHTS therapeutic library screen (AID 1346987). Note: nearly all actives have a fitted effect of over 65% in size. Note: potency is the fitted concentration of half-maximal effect. Particulars: outcome: dose series up to 44.5 µM unless noted. In a few lines:
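P-gp-mediated resistance screen: KB-8-5-11 cells treated 72 h with compounds in dose-response. CellTiter-Glo viability.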

Each structure is given as a SMILES string. Several values for one entry are separate records, joined by “and”; a condition that tells them apart may be missing. Equal entries are not always repeated. Results filed as inconclusive are left out. Activity calls are given as the source filed them. Calls come from the whole dose curve; as a rule, active = well fitted curve in the direction sought with a large enough effect; inconclusive = small, poorly fitted or top-dose-only effect, or another doubt; inactive = no such curve, though single readings can be large; an effect the other way counts as inactive or inconclusive.

Consider `CCOC(=O)Cc1ccc(-c2ccccc2)cc1`, for which the Potency entry in test [1], in test [2] and in test [3] was “inactive” each time.

`[O-][N+](=Nc1ccccc1)c1ccccc1`: the Potency result in test [1], in test [2] and in test [3] was “inactive” in each case.

`CC(=O)Nc1c(I)c(C(=O)O)c(I)c(N(C)C(C)=O)c1I`: the Potency result in test [1], in test [2] and in test [3] was “inactive” throughout.

As for `CC1CCC(NC(=O)N(CCCl)N=O)CC1` (centres undefined), the Potency result in test [1], in test [2] and in test [3] was “inactive” each time.

As for `CCc1ccc(S(=O)(=O)O)cc1`, the Potency result in test [1], in test [2] and in test [3] was “inactive” each time.

With `O=C1CC[C@@H](C(=O)N[C@H]2C[C@@H]2c2ccccc2)N1`, the Potency result in test [1], in test [2] and in test [3] was “inactive” throughout.

For `CCC(C(=O)NC(N)=O)c1ccccc1` (centres undefined), the Potency entry in test [1], in test [2] and in test [3] was “inactive” each time.

On to `CN1C(=O)OC(C)(C)C1=O`, for which the Potency result in test [1], in test [2] and in test [3] was “inactive” throughout.

Regarding `O=c1[nH]c(=O)n([C@H]2C[C@H](O)[C@@H](CO)O2)cc1/C=C/Br`, the Potency result in test [1], in test [2] and in test [3] was “inactive” each time.

Take `Cc1cc2nc3c(=O)[nH]c(=O)nc-3n(C[C@H](O)[C@H](O)[C@H](O)COP(=O)(O)OP(=O)(O)OC[C@H]3O[C@@H](n4cnc5c(N)ncnc54)[C@H](O)[C@@H]3O)c2cc1C`: the Potency entry in test [1], in test [2] and in test [3] was “inactive” in each case.

As to `COc1ccc([C@@H]2CC(=O)c3c(O)cc(O[C@@H]4O[C@H](CO[C@@H]5O[C@@H](C)[C@H](O)[C@@H](O)[C@H]5O)[C@@H](O)[C@H](O)[C@H]4O)cc3O2)cc1O`, the Potency entry in test [1], in test [2] and in test [3] was “inactive” each time.

On to `O=C(O)/C=C/C(=O)Nc1ccc(S(=O)(=O)Nc2nccs2)cc1`, for which the Potency entry in test [1], in test [2] and in test [3] was “inactive” in each case.

Take `FCOC(C(F)(F)F)C(F)(F)F`: the Potency entry in test [1], in test [2] and in test [3] was “inactive” in each case.

Turning to `NC[C@@H]1CC[C@@H](N)[C@@H](O[C@H]2[C@H](O)[C@@H](O[C@H]3O[C@H](CO)[C@@H](O)[C@H](N)[C@H]3O)[C@H](N)C[C@@H]2N)O1`, the Potency entry in test [1], in test [2] and in test [3] was “inactive” in each case.

As for `Cc1cccc(C)c1NC(=O)C1CCCCN1C` (centres undefined), the Potency result in test [1], in test [2] and in test [3] was “inactive” in each case.

On to `CN1C(=O)C[C@@H](C(=O)N[C@@H](Cc2cnc[nH]2)C(=O)N2CCC[C@H]2C(N)=O)NC1=O`, for which the Potency result in test [1], in test [2] and in test [3] was “inactive” in each case.

Regarding `CC[C@@]1([C@@H]2O[C@@H]([C@H]3O[C@@](O)(CO)[C@H](C)C[C@@H]3C)C[C@@H]2C)CC[C@H]([C@]2(C)CC[C@]3(C[C@H](O)[C@@H](C)[C@@H]([C@@H](C)[C@@H](OC)[C@H](C)C(=O)O)O3)O2)O1` (stereo in doubt), the Potency in test [1] was 1260 nM (active); in test [3], 6.51 µM (active) and 5.8 µM (active). Further, the Potency entry in test [2] was “inactive”.

On to `CCCCCCCCCCCCCCCCCC(=O)OC[C@@H](O)[C@H]1OC[C@H](O)[C@H]1O`, for which the Potency entry in test [1], in test [2] and in test [3] was “inactive” each time.

In the case of `CC[C@H](CC[C@@H](C)[C@H]1CC[C@H]2[C@@H]3CC=C4C[C@@H](O)CC[C@]4(C)[C@H]3CC[C@]12C)C(C)C`, the Potency result in test [1], in test [2] and in test [3] was “inactive” each time.

Consider `C=CC1=C(C(=O)O)N2C(=O)[C@@H](NC(=O)/C(=N/OCC(=O)O)c3csc(N)n3)[C@H]2SC1` (stereo in doubt), for which the Potency result in test [1], in test [2] and in test [3] was “inactive” each time.

Consider `C=CC[N+]1([C@H]2C[C@H]3[C@@H]4CC[C@H]5C[C@H](O)[C@@H](N6CCOCC6)C[C@]5(C)[C@H]4CC[C@]3(C)[C@H]2OC(C)=O)CCCC1`, for which the Potency entry in test [1], in test [2] and in test [3] was “inactive” in each case.

For `O=C(Cc1cccs1)N[C@@H]1C(=O)N2C(C(=O)[O-])=C(C[n+]3ccccc3)CS[C@H]12`, the Potency result in test [1], in test [2] and in test [3] was “inactive” each time.

Take `O=C1c2ccccc2CN2C(=O)c3ccccc3CN12`: the Potency result in test [1], in test [2] and in test [3] was “inactive” in each case.

Turning to `[O]=[Bi][O][Bi]=[O]`, the Potency result in test [1], in test [2] and in test [3] was “inactive” throughout.

Turning to `CC(CNC(=O)c1cccnc1)NC(=O)c1cccnc1` (centres undefined), the Potency entry in test [1], in test [2] and in test [3] was “inactive” each time.

`CCN(CC)C(=S)S`: the Potency result in test [1], in test [2] and in test [3] was “inactive” in each case.

`C=CC(C)(O)CC/C=C(\C)CCC=C(C)C` (centres undefined): the Potency entry in test [1], in test [2] and in test [3] was “inactive” in each case.

With `C[C@@H]1O[C@@H](OC[C@H]2O[C@@H](Oc3c(-c4ccc(OCCO)c(OCCO)c4)oc4cc(OCCO)cc(O)c4c3=O)[C@H](O)[C@@H](O)[C@@H]2O)[C@H](O)[C@H](O)[C@H]1O`, the Potency entry in test [1], in test [2] and in test [3] was “inactive” in each case.

Take `Nc1nccs1`: the Potency entry in test [1], in test [2] and in test [3] was “inactive” each time.

As to `NCCN`, the Potency entry in test [1], in test [2] and in test [3] was “inactive” each time.

For the compound `CC(C)CCCCCCc1ccc(O)cc1`, the Potency result in test [1], in test [2] and in test [3] was “inactive” throughout.

As to `CN[C@@H]1[C@@H](O[C@H]2O[C@H](CO)[C@@H](N)[C@H](O)[C@H]2O)O[C@H]2C[C@@H](N)[C@@H](O[C@H]3[C@H](O)[C@@H](O)[C@H](N)C[C@@H]3N)O[C@@H]2[C@@H]1O`, the Potency entry in test [1], in test [2] and in test [3] was “inactive” throughout.

Regarding `CC(=O)Nc1ccc(OC(=O)c2ccccc2O)cc1`, the Potency entry in test [1], in test [2] and in test [3] was “inactive” each time.

The values above are taken from PubChem BioAssay (NCATS).
